The text below walks through data of PubChem BioAssay (NCI).

The panel holds about 83,000 compounds, 20% with a hit somewhere; the sample as a whole holds those more often.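 For each line, cells grew in 96-well plates with the test compound present at a single concentration for 48 hours.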 Values without a mark were called inactive. Activity calls are given as the source filed them.

The subject of the assay is IGROV1 ovarian. Kind of assay: NCI-60 one-dose screen, 48 h (100 = growth as untreated, 0 = no growth, -100 = all killed). As to conditions: 10 µM unless noted. The procedure: Growth inhibition of the IGROV1 human tumor cell line is measured as a screen for anti-cancer activity. Cells are grown in 96 well plates and exposed to the test compound for 48 hours. Compounds are tested at a single concentration, which is 10^-5 M for most compounds. The reported endpoint is percent growth (GI% or GIPRCNT), where numbers from 0 - 100% represent growth inhibition, and numbers from -100% - 0 represent cell death. For example, a value of 40 represents 60% growth inhibition. A value of 0 means no net growth occurred over the course of the experiment. A value of -40 indicates 40% of cells at the beginning of the experiment died by the end of the experiment. A value of -100 means all cells are dead at the end of the experiment.
NCI-60 Human Tumor Cell Lines Screen was performed using the standard one-dose NCI protocol, which is described in more detail at https://dtp.cancer.gov/discovery_development/nci-60/default.htm.
Compounds with GIPRCNT values below 10 were considered active. Activity score was based on GIPRCNT using the following formula: […]
Score is 0 for GIPRCNT values of 100 or above, 50 for GIPRCNT values of 0, and 100 for GIPRCNT values of -100.
In the case of `CN1CC[C@H](c2c(O)cc(O)c3c(=O)cc(-c4ccccc4Cl)oc23)[C@H](O)C1`, the growth is 4.27% (active).

With `Clc1ccc2c(NCCCNCc3ccc4c(c3)OCO4)ccnc2c1`, the growth was 57.3%.

As to `Cc1ccsc1C(NC(=O)c1ccccc1)c1cc(Cl)c2cccnc2c1O` (stereo not given), the growth was 13.1%.

Consider `CO/C=C/C(=O)c1cc2cnc3c(=N)cc(NC(=O)C(C)C)c([nH]1)c23`, for which the growth is -40% (active).

For the compound `COc1cc(F)c(F)c(Nc2ccc(I)cc2F)c1NS(=O)(=O)C1(C[C@H](O)CO)CC1`, the growth was 9.36% (active).

Regarding `FC(F)c1nc2ccccc2n1-c1nc(N2CCOCC2)nc(N2CCOCC2)n1`, the growth is -37% (active).

`O=C(NO)c1ccc(Cn2c(=O)n(-c3ccccc3F)c(=O)c3ccccc32)cc1`: the growth was -21.7% (active).

Turning to `COC(=O)[C@H](C)NC(=O)[C@@H](OC)[C@@H]1Cc2cc3cc(OC4CC(OC5CC(O)C(O)C(C)O5)C(O)C(C)O4)c(C)c(O)c3c(O)c2C(=O)[C@H]1OC1CC(OC2CC(OC3CC(C)(O)C(O)C(C)O3)C(O)C(C)O2)C(O)C(C)O1` (stereo not given in full), the growth was 22.8%.

With `COc1cc2c(Oc3ccc4[nH]c(C)cc4c3F)ncnc2cc1OCCCN1CCCC1`, the growth is 46.6%.

As for `COc1cc(NCCCN)c2ncccc2c1`, the growth is 95.7%.

On to `C=C1C(=O)O[C@H]2[C@H]1CC/C(C=Nc1c(N)cc(C(F)(F)F)cc1C(F)(F)F)=C\CC[C@@]1(C)O[C@@H]21`, for which the growth was -46.3% (active).

Take `CC[n+]1c(/C=C/C=C2\N(C)c3ccccc3C2(C)C)sc2ccccc21`: the growth was 32%.

In the case of `Cn1cnc2c(F)c(Nc3ccc(Br)cc3F)c(C(=O)NOCCO)cc21`, the growth was 27.6%.

Consider `COc1ccc(COc2cc3oc(=O)c4cc(C(C)O)ccc4c3cc2OC)cc1` (stereo not given), for which the growth was 57.6%.

Consider `COC(=O)[C@]12CC[C@@H](C)[C@H](C)[C@@H]1C1=CC[C@@H]3[C@@]4(C)C(c5cnco5)=C[C@@](C)(CO)C4=CC[C@@]3(C)[C@]1(C)CC2`, for which the growth is 77.6%.

`COc1ccc(-c2ccc3ncc4c(c3c2)n(-c2ccc(N3CCNCC3)c(C(F)(F)F)c2)c(=O)n4C)cn1`: the growth was -79.4% (active).

As to `Cn1ncc(Cl)c1-c1cc(C(=O)N[C@H](CN)Cc2ccc(F)c(F)c2)oc1Cl`, the growth was -23.8% (active).

Regarding `NC1=Nc2cc(OCCCN3Cc4ccccc4C3)c(OCC3CC3)cc2C12CCCC2`, the growth was 71.7%.

Turning to `CCN1CCN(c2cc(C)nc(N(CCCNc3ccnc4cc(Cl)ccc34)Cc3ccc4c(c3)OCO4)n2)CC1`, the growth was 5.03% (active).

`Cc1ccc(N)cc1CN1C(=O)c2ccccc2C1=O`: the growth is 105%.

As to `N[C@@H]1CCCN(c2c(/C=C3\SC(=O)NC3=O)cccc2-c2ccccc2)C1`, the growth is 66.7%.

Turning to `CCCC(=O)OCC1OC(n2cnc3c(=S)nc(N)[nH]c32)C(OC(=O)CCC)C1OC(=O)CCC` (stereo not given), the growth is 51%.

For the compound `COc1ccc(C2OC(c3cc(-c4cc5ccccc5o4)nn3-c3ccccc3)=NN2C(C)=O)cc1` (stereo not given), the growth was 89.4%.

Consider `CCCCCc1ccc(C)cc1OC(=O)CCl`, for which the growth was 103%.

For the compound `C/C(=N\NC(=O)Cn1c(-c2ccc(S(C)(=O)=O)cc2)nc2ccccc21)c1ccc(Cl)cc1`, the growth is 92.6%.

On to `N#Cc1c(NC(=O)c2cccs2)[n+]([O-])c2ccc(F)cc2[n+]1[O-]`, for which the growth was 68.9%.

Turning to `CCCCCCCC(=O)SCC/C=C/[C@@H]1CC(=O)NCc2nc(co2)C2=N[C@@](C)(CS2)C(=O)N[C@@H](C(C)C)C(=O)O1`, the growth was -23.2% (active).

Regarding `C=CC[n+]1c(/C=C2\Sc3ccccc3N2C)sc(-c2ccccc2)c1-c1ccccc1`, the growth was 36.7%.

On to `Brc1ccc([I+]c2ccc(Br)cc2)cc1`, for which the growth was 26.2%.

For the compound `CN1CCN(CCCOc2cccc3nc(Nc4ccc(Cl)c(C(F)(F)F)c4)ccc23)CC1`, the growth was 55.4%.

For the compound `Cn1ccnc1C(=O)/C=C/c1ccc(CC(=O)Nc2ccc(Br)cc2)cc1`, the growth is 11.3%.

With `COc1ccc(C(=O)c2cc(OC)c(OC)c(OC)c2)cc1/C=C/C(=O)c1ccc(F)cc1`, the growth is 91.7%.

On to `CN1CCC(CNc2ccc3ncc(-c4cccc(OC(F)(F)F)c4)n3n2)CC1`, for which the growth is -60.4% (active).

In the case of `NC1(c2ccc(-c3nc4ccn5c(=O)[nH]nc5c4cc3-c3ccccc3)cc2)CCC1`, the growth was 12.6%.

As for `COC(=O)[C@]12CC[C@@H](C)[C@H](C)[C@@H]1C1=CC[C@@H]3[C@@]4(C)C(C=O)=C[C@@](C)(COS(C)(=O)=O)C4=CC[C@@]3(C)[C@]1(C)CC2`, the growth is -24.1% (active).

As to `CCc1cc2c(cc1N1CCC(N3CCOCC3)CC1)C(C)(C)c1[nH]c3cc(C#N)ccc3c1C2=O`, the growth was -41.6% (active).

Take `O=C(Cn1ccc2ccccc21)Nc1ccc(-c2nc3ccccc3s2)cc1`: the growth is 73.8%.

As to `CC1=CC2c3oc(-c4ccccc4)c(C(=O)c4ccccc4)c3CNC2C=C1` (stereo not given), the growth was 102%.

In the case of `O=C(Nc1ccc(Nc2ncnc3sc4c(c23)CCOC4)cc1)Nc1ccc(Cl)c(C(F)(F)F)c1`, the growth was 79.5%.

`CCN1CCN(c2cc(C)nc(N(CCCNc3ccnc4cc(Cl)ccc34)Cc3cccs3)n2)CC1`: the growth is 10.3%.
